For 15 compounds, growth results are on record in PubChem BioAssay (NCI).

The panel holds about 83,000 compounds, 20% with a hit somewhere; the sample as a whole holds those more often.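 Testing used 96-well plates and a 48-hour single-concentration exposure. Example: -40 means 40% of the starting cells died.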 Values without a mark were called inactive. Calls of active or inactive are those of the source. The calls were made as follows: active = growth percent below 10; inactive = the rest.

This test has as its system KM12 colon. The experiment in a line: NCI-60 one-dose screen, 48 h (100 = growth as untreated, 0 = no growth, -100 = all killed). To be noted: 10 µM unless noted.
As to `CC1=CN2C(=NC3=C(CCCC/C3=C\c3ccccc3)C2c2ccccc2)S1` (stereo not given), the growth is 100%.

Regarding `COc1cc(CNCCN2C(=O)c3ccc4c5c(ccc(c35)C2=O)C(=O)N(CCNCc2cc(OC)c(OC)c(OC)c2)C4=O)cc(OC)c1OC`, the growth is -92.5% (active).

Take `COc1ccc(-c2nc3sc(C)nn3c2-c2nc3cc(C)c(C)cc3[nH]2)cc1`: the growth was 103%.

Regarding `Cc1nc2cc(Nc3nc(NCCN)nc(Nc4ccc(F)cc4)n3)ccc2n1Cc1ccccc1`, the growth was 70.6%.

Turning to `Cc1ccc2c(N/N=C\c3ccco3)cc(C)nc2n1`, the growth is 74.8%.

As to `CCCC1=NNC(=O)C1`, the growth is 117%.

`O=C(NCc1ccc(F)cc1)C1CN(c2ccc(Cl)cc2)N(c2ccc(Cl)cc2)C1=O` (stereo not given): the growth was 33.2%.

Take `CC1SC(c2ccc(Cl)cc2)N(CCc2cccs2)C1=O` (stereo not given): the growth is -12% (active).

Consider `COc1cccc2c(=O)c3c(sc12)c(NCCN(C)C)nc1ccccc13`, for which the growth was -76.7% (active).

Take `NC(=O)c1cccc(-n2ccc3cc(NC(=O)Nc4ccc(Cl)c(Cl)c4)ccc32)n1`: the growth was 55.5%.

Take `Cc1ccc(S(=O)(=O)N2C/C(=C\c3cc(F)cc(F)c3)C(=O)/C(=C/c3cc(F)cc(F)c3)C2)cc1`: the growth is -30.6% (active).

Turning to `Cn1c(=O)c(S(=O)(=O)c2ccccc2)cc2ccc3c(cnn3-c3ccc(Cl)cc3)c21`, the growth is 89.3%.

As for `CSc1ccc(OC(C)=O)cc1C`, the growth was 101%.

Regarding `O=c1onc(-c2ccccc2)c2ccccc12`, the growth was 110%.

In the case of `Nc1cc(Br)c(-c2nnc(CCC(=O)c3nc4ccccc4[nH]3)o2)c(Br)c1`, the growth was 69%.
